Test results taken from PubChem BioAssay AID1851 (National Center for Advancing Translational Sciences (NCATS), 2009).
Values joined by “and” are separate entries in the source; they are usually repeats but may differ in a detail not shown here. Equal entries are not always repeated. Among all 16,000 compounds or so, about 2,600 (16%) were called active. Roughly 20% stayed inconclusive and do not appear here. Calls come from the whole dose curve; as a rule, active = well fitted curve in the direction sought with a large enough effect; inconclusive = small, poorly fitted or top-dose-only effect, or effect the other way; inactive = no such curve, though single readings can be large or run the other way. A selection follows. A structure can be active in one record and inactive in another.

Molecular target: Cytochrome P450 2D6 (Homo sapiens) (UniProt P10635)
Assay: Cytochrome panel assay with activity outcomes
Conditions: recombinant CYP, pro-luciferin dealkylation, luminescence, p450-cyp2d6; series mostly up to 57.1 µM; activity, negative = inhibition: at the top concentration
% is set by controls: 0 for no effect and ±100 for the full control effect.

Cytochrome P450 2D6 (Homo sapiens), sequence (P10635 whole entry, looked up): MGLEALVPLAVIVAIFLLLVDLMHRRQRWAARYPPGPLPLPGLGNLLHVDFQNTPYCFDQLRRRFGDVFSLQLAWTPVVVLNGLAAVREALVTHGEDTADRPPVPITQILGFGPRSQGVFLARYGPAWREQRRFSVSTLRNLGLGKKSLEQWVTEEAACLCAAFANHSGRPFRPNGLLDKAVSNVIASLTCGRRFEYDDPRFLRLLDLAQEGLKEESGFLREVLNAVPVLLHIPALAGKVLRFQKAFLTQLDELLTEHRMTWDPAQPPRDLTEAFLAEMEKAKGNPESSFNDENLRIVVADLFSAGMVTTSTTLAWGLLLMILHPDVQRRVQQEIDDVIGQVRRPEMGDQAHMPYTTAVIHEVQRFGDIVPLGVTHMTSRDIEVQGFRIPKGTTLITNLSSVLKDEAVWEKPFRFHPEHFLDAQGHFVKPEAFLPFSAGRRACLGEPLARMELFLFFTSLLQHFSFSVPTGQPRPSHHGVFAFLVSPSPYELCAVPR

Structure (SMILES)	activity, negative = inhibition	AC50
COc1cc(-c2ccc(N=Nc3ccc4c(S(=O)(=O)O)cc(S(=O)(=O)O)c(N)c4c3O)c(OC)c2)ccc1N=Nc1ccc2c(S(=O)(=O)O)cc(S(=O)(=O)O)c(N)c2c1O	-16.2% [at 25.6 µM] (inactive)	
O=C1[C@@H]2[C@H]3[C@H](O)[C@H](O)C/C(=N/OCc4ccccc4)[C@H]3CC[C@H]2C(=O)N1c1ccc(F)cc1F	-7.87% [at 11.4 µM] (inactive)	
COC(=O)N1CCC[C@@]2(CCN(c3ccccn3)C2)C1		12.6 µM (active)
CC(=O)c1cn(CC(=O)Nc2c(C)cccc2C)c2ccccc12		7.94 µM (active)
CCOC(=O)C(=CNc1ncccc1C)C(=O)OCC		8.91 µM (active)
O=C(O)c1nn(-c2ccccc2)ccc1=O	2.59% (inactive)	
Cc1ccc2nc(N3CCN(S(=O)(=O)c4ccc5c(c4)OCCO5)CC3)c(C#N)cc2c1	-8.49% (inactive)	
NC[C@H]1O[C@H](n2cnc3c(N)ncnc32)C[C@@H]1O	8.01% [at 11.4 µM] (inactive)	
C[N+](C)(C)CCO	1.57% (inactive)	
CCc1ccc(OCC(=O)Nc2ccc(-c3nc4ccccc4o3)c(O)c2)cc1	13% (inactive)	
CCOc1ccc(C(CC(=O)O)NC(=O)COc2ccccc2)cc1 (centres undefined)	29.6% (inactive)	
COc1cc(OC)c(C(=O)CCCCN2CCC3(CC2)NC(=O)NC3=O)cc1NS(=O)(=O)c1ccc(C(F)(F)F)cc1	9.13% (inactive)	
C/C=C\C[C@H](C)[C@H](O)[C@H]1C(=O)N[C@@H](CC)C(=O)N(C)CC(=O)N(C)[C@@H](CC(C)C)C(=O)N[C@@H](C(C)C)C(=O)N(C)[C@@H](CC(C)C)C(=O)N[C@@H](C)C(=O)N[C@@H](C)C(=O)N(C)[C@@H](CC(C)C)C(=O)N(C)[C@@H](CC(C)C)C(=O)N(C)[C@@H](C(C)C)C(=O)N1C	-1.21% [at 25.6 µM] (inactive)	
CO[C@H]1COC(=O)[C@H](C)COC(=O)[C@@H](Cc2ccccc2)NC(=O)C/C=C\[C@H]1C	3.3% [at 11.4 µM] (inactive)	
Cc1c(C(=O)NN2CCN(C)CC2)cccc1[N+](=O)[O-]	21% (inactive)	
Cc1cccc(N(C)S(=O)(=O)c2ccc3[nH]c(=O)c(=O)[nH]c3c2)c1	-6.04% (inactive)	
Cc1nc2c(C#N)c(C)[nH]n2c(=O)c1Cc1ccccc1	-0.766% (inactive)	
CCn1nnnc1SCC(=O)c1ccc2c(c1)OCCO2	-25.7% (inactive)	
CC(C)(C)C(=O)Nc1cccc(-c2nc3ccccc3c(=O)o2)c1	-27.2% (inactive)	
Cc1cccc(-c2noc(-c3cc4ccccc4oc3=O)n2)c1	-19.7% (inactive)	
Cc1cccc(CNc2ncncc2-c2ccccc2C(F)(F)F)c1		12.6 µM (active)
COc1ccc(CNC(=O)Nc2cccs2)cc1OC	-3.61% (inactive)	
CCn1c(SCC(=O)NC2CCCc3ccccc32)nnc1-c1cccs1 (centres undefined)	-25.5% (inactive)	
CCN1C(=O)[C@H]2[C@H]3[C@H](O)[C@H](O)C/C(=N/O[C@@H](C)c4cn([C@H](CO)Cc5ccccc5)nn4)[C@@H]3CC[C@@H]2C1=O	6.53% [at 11.4 µM] (inactive) and -9.99% [at 11.4 µM] (inactive)	
CS(=O)(=O)N1CCC[C@@]2(CCN(C(=O)Nc3cccc(F)c3)C2)C1	5.14% (inactive)	

Structure (SMILES)	activity, negative = inhibition	AC50
O=C(O)CC/C=C\CC[C@H]1[C@@H](N2CCCCC2)[C@@H](O)C[C@@H]1OCc1ccc(-c2ccccc2)cc1	10.6% (inactive)	
COc1ccc(CN[C@H](C)C(=O)O)cc1	6.89% [at 11.4 µM] (inactive)	
O=C(Nc1ccc(-c2nc3ccccc3o2)cc1)c1ccc(N2CCOCC2)c([N+](=O)[O-])c1	-4.29% (inactive)	
Cn1c(=O)cc(OCCCC(=O)N2CCN(c3ccccc3)CC2)c2ccccc21	-13.9% (inactive)	
Cc1ccc(NC(=O)CCC(=O)c2ccc(F)cc2)cc1Cl	-10.9% (inactive)	
Cc1sc(N)c(C(=O)c2cccc(C(F)(F)F)c2)c1C	-0.502% (inactive)	
CC1(C)CCCN(C(=O)N2c3ccccc3Sc3ccccc32)C1	3.85% (inactive)	
COc1ccc(C(=O)NCc2ccc(-c3nc4ccccc4s3)cc2)cc1	-11.6% (inactive)	
O[C@H](CNc1ccccn1)c1ccccc1		1.58 µM (active)
NS(=O)(=O)c1ccc(N=Nc2cc3ccccc3c(C(=O)O)c2O)cc1	4.38% [at 11.4 µM] (inactive)	
O=C(N/N=C/C1CCCCC1)c1ccccn1	-25.7% (inactive)	
N#Cc1ccccc1-c1cncnc1NCc1cccnc1	-4.85% (inactive)	
CCOC(=O)C1=C(c2ccccc2)OC(N)=C(C#N)C1c1ccc(Cl)s1 (centres undefined)	-27.2% (inactive)	
Clc1ccc(CSc2nccn2Cc2ccccc2)cc1		5.01 µM (active)
CN(C)c1ncc2nc(-c3ccc(F)cc3)c(=O)n(C)c2n1	3.94% (inactive)	
Cc1ccc2nc(NC(=O)CSCC(=O)OCC(=O)c3ccc(Br)cc3)sc2c1	-12.5% (inactive)	
Cc1cc(N2CCN(c3nc4ccccc4s3)CC2)n2ncnc2n1	-17.1% (inactive)	
COc1ccccc1CNc1ncnc2ccc(-c3ccoc3)cc12		3.16 µM (active)
C=CCNC(=S)N/N=C/c1ccc(-c2cc(Cl)ccc2Cl)o1	8.52% (inactive)	
O=C(CCCc1ccccc1)N1CCN(c2ccc([N+](=O)[O-])cc2)CC1	-12.6% (inactive)	
Cc1ccccc1OC1C(=O)N(Cc2ccc3c(c2)OCO3)C1c1sccc1C (centres undefined)		8.91 µM (active)
Nc1ccc(C(=O)NCC(=O)O)cc1	2.31% [at 25.6 µM] (inactive)	
COc1ccc(-n2c(=O)c(-c3cccc(C#N)c3)nc3cnc(N4CCNCC4)nc32)cc1	-4.03% (inactive)	
O=C(Nc1ccc(S(=O)(=O)N2CCCC2)cc1)c1ccc(CN2CCOCC2)cc1		5.01 µM (active)
O=C(O)C=Cc1ccc(Cn2ccnc2)cc1		0.0794 µM (active)

Structure (SMILES)	activity, negative = inhibition	AC50
COc1ccc(COc2ccsc2C(=O)Nc2ccc(Cl)c(Cl)c2)cc1	-13.6% (inactive)	
N/C(=N\O)C1COc2ccccc2O1 (centres undefined)	-13.4% (inactive)	
CCNC(=O)CSc1nnc(C2CC2)n1-c1ccccc1	12.1% (inactive)	
COC(=O)C/C=C\[C@@H](C)[C@@H](/C=N\OC[C@@H](O)[C@H]1O[C@H]2OC(C)(C)O[C@H]2[C@@H]1O)NS(=O)(=O)c1ccc(C)cc1	-10.1% [at 11.4 µM] (inactive)	
N[C@H](C(=O)O)[C@@H](O)c1cnc[nH]1	10.8% [at 11.4 µM] (inactive)	
CC(=O)NC1=NN(c2ccccc2)C(=O)C1	22.6% (inactive)	
CN(C)Cc1ccccc1-c1cncnc1NCc1cccs1		12.6 µM (active)
CC(C)=CCC/C(C)=C/CO/N=C1/C[C@@H](O)[C@@H](O)[C@@H]2[C@@H]3C(=O)N(Cc4ccccc4)C(=O)[C@H]3CC[C@@H]12	15% [at 11.4 µM] (inactive)	
COc1ccc(/C=C\C(=O)Nc2ccccc2C(=O)O)cc1OC	-0.45% (inactive)	
CCOC(=O)CCCN	5.1% [at 11.4 µM] (inactive)	
CCOc1cc(/C=N/NC(=O)CNc2cccc(C)c2)ccc1OC(=O)c1ccccc1	-19.5% (inactive)	
NC(=NCCC[C@H](N)C(=O)O)NO		inactive
O=C(C[C@@H](c1ccccc1)N1CCCCC1)c1ccccc1	-19.2% [at 11.4 µM] (inactive)	
CN(Cc1ccco1)c1ncnc2ccc(-c3ccccc3C#N)cc12		15.8 µM (active)
Cc1ccc(OCCCN2C(=O)C(=O)c3cccc(C)c32)cc1		14.1 µM (active)
CCn1c(SCC(=O)Nc2sc3c(c2C(N)=O)CCC(C)C3)nnc1-c1ccco1 (centres undefined)	6.66% (inactive)	
COc1cc2c(cc1OC)C(C(=O)Nc1ccccn1)C(c1cccnc1)N(C)C2=O (centres undefined)	15.1% (inactive)	
C=CCN1CCc2c(cc(O)c(O)c2Cl)[C@H](c2ccccc2)C1		25.1 µM (active)
CCOc1cc(C#N)c(NC(=O)c2cccnc2)cc1OCC	-7.18% (inactive)	
COCC(=O)N1CCC[C@@]2(CCN(C(=O)Nc3cccc(F)c3)C2)C1	-0.151% (inactive)	
COc1cccc(-c2nccc(NCc3ccc(OC)cc3OC)n2)c1		12.6 µM (active)
O=C(Oc1ccccc1)N1CCC2(CC1)CN(c1ncccn1)C2	-6.97% (inactive)	
Cc1nc2cnc(Nc3ccccc3)nc2n(Cc2cccs2)c1=O	2.37% (inactive)	
Cc1nc2cnc(Nc3ccccc3)nc2n(CCc2ccccc2)c1=O	-2.78% (inactive)	
O=C1CC(N(O)C2CC(=O)N(Cc3ccccc3)C2=O)C(=O)N1Cc1ccccc1 (centres undefined)	-14.7% (inactive)	

Structure (SMILES)	activity, negative = inhibition	AC50
c1csc(CNc2ncnc3ccc(-c4ccoc4)cc23)c1		15.8 µM (active)
O=C(COc1ccc(Br)cc1)Nc1ccc([N+](=O)[O-])cn1	-1.99% (inactive)	
CCCCNc1c(C(=O)OCC)c(C)nc2c1cnn2CC		inactive and 200 nM (active)
Cc1ccc(-n2nnnc2Sc2nc([N+](=O)[O-])nn2C)cc1C	-18.4% (inactive)	
CCOC(=O)CN(C(=O)CCC(=O)Nc1cc(C)on1)C(C(=O)NC1CCCC1)c1cccnc1 (centres undefined)	27.1% (inactive)	
N#CC1(Nc2ccc(-c3ccc(NC4(C#N)CCCC4)cc3)cc2)CCCC1	8.6% [at 11.4 µM] (inactive)	
CCOC(=O)c1cnc(N(C)C)nc1SC(=N)N	-3.04% [at 11.4 µM] (inactive)	
O=C(NCCCN1CCN(c2ccccc2F)CC1)C1CCC(=O)N1C1CCCCC1 (centres undefined)	-17.4% (inactive)	
CCCCN1C(=O)NC(NC(=O)c2ccco2)(C(F)(F)F)C1=O (centres undefined)	-11.1% (inactive)	
COc1ccc(S(=O)(=O)Nc2ccc(S(=O)(=O)N3CCCCC3)cc2)cc1C	-0.01% (inactive)	
COc1ccc(-c2nc3cnc(N4CCN(C)CC4)nc3n(C3CC3)c2=O)cc1	5.09% (inactive)	
CN(Cc1ccco1)c1cc(-c2ccoc2)ncn1	-0.773% (inactive)	
COC(=O)c1ccc(-n2cncn2)c(F)c1	-6.15% (inactive)	
O=C(Nc1ncn[nH]1)c1ccc([N+](=O)[O-])cc1[N+](=O)[O-]	-18.7% (inactive)	
Cc1ccccc1-c1ccc2ncnc(N(C)C)c2c1		20 µM (active)
N[C@@H](C(=O)O)c1ccc(P(=O)(O)O)cc1		25.1 µM (active)
CCC/C=C(\CCC)C(NS(=O)(=O)c1cccc2cccnc12)c1ccc(-c2ccccc2)cc1 (centres undefined)	3.7% (inactive)	
CCCSc1nc(NCc2ccco2)c2c3c(sc2n1)COC(C)(C)C3		14.1 µM (active)
O=C(O)c1c(-c2c3ccc(=O)cc-3oc3cc(O)ccc23)cc2ccccc2c1-c1ccccc1	6.33% [at 11.4 µM] (inactive)	
CC(=O)Nc1ccc2c(c1)/C(=C/c1ccc([N+](C)(C)C)cc1)c1ccccc1-2	-4.76% [at 11.4 µM] (inactive)	
CNc1ncnc2c1ncn2[C@@H]1O[C@H](CO)[C@@H](O)[C@@H]1O	4.56% [at 25.6 µM] (inactive)	
CSc1nnc(-c2ccc(Cl)cc2Cl)o1	-5.62% (inactive)	
Cc1cccc(NC(=O)C23CCC(C)(C2Br)C3(C)C)c1 (centres undefined)	-22.6% (inactive)	
CS(=O)(=O)N1CCN(c2ccc(C(=O)NC3C4CC5CC(C4)CC3C5)cc2[N+](=O)[O-])CC1 (centres undefined)	-10% (inactive)	
